Assay outcomes as filed in PubChem BioAssay.
C diff growth: C. difficile growth inhibition; 0.25% of 86,000 active; Clostridium difficile clinical isolate growth, OD600, 24 h; active compounds read low; AID 1259249; growth activity, negative = inhibition, % at 16 µg/mL (by protocol);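 active means mean growth activity at or below -80% and every replicate also at or below -80%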
Hits are given with their value; – = inactive; ! = not confirmed by another sample. Shown is part of a subset that was picked to be rich in hits.

SMILES | C diff growth
COc1cccc(CN2C[C@@H]3N[C@H](C2)C3c2ccc(-c3cccc(C#N)c3)cc2)c1 (some centres not stated) | –
COc1cccc(-c2ccc(C3[C@@H]4CN(Cc5cccc(F)c5)C[C@H]3N4)cc2)c1 (some centres not stated) | -99
COc1cccc(CN2[C@@H]3CNC[C@H]2[C@H]3c2ccc(-c3ccccc3OC)cc2)c1 | –
O=C(C[C@H]1CC[C@H]2[C@@H](COC[C@@H](O)CN2C(=O)Nc2cc(Cl)cc(Cl)c2)O1)N1CCOCC1 | –
COc1ccc(-c2ccc3c(c2)[C@H]2[C@H](CCN2C(=O)c2ccccc2F)[C@H](CO)N3C)cc1 | –
C[C@@H]1CN([C@H](C)CO)C(=O)c2cc(NC(=O)Nc3ccc(C(F)(F)F)cc3)ccc2O[C@@H](C)CCCCO[C@H]1CN(C)Cc1ccc2c(c1)OCO2 | -100
CNC[C@@H]1Oc2ncc(C#Cc3cccc(F)c3)cc2C(=O)N([C@H](C)CO)C[C@@H]1C | –
COc1ccc(S(=O)(=O)Nc2ccc3c(c2)C(=O)N([C@@H](C)CO)C[C@H](C)[C@@H](CN(C)CC2CC2)O3)cc1 | –
COc1ccc(C#Cc2ccc3c(c2)[C@H]2[C@H](CCN2C(=O)c2ccncc2)[C@@H](CO)N3)cc1 | –
C/C=C/c1ccc(C2[C@@H]3CN(Cc4cc(OC)cc(OC)c4)C[C@H]2N3)cc1 (some centres not stated) | –
COc1ccc(NC(=O)N2CC[C@@H]3[C@H]2c2cc(-c4ccc(F)cc4)ccc2N(C)[C@H]3CO)cc1 | –
COc1ccccc1C#Cc1ccc2c(c1)[C@H]1[C@H](CCN1C(=O)c1ccncc1)[C@H](CO)N2 | -100
O=C(C1CCCC1)N1CC2(C1)[C@@H](c1ccccc1)[C@@H](CO)N2C(=O)c1cccnc1 | –
C[C@H](CO)N1C[C@H](C)[C@H](CN(C)C(=O)CN(C)C)Oc2cc(C3=CCCCC3)ccc2S1(=O)=O | –
CC=Cc1ccc2n(c1=O)C[C@@H]1[C@@H](CO)[C@H](C(=O)Nc3ccc(-c4ccccc4)cc3)N(C)[C@H]21 (mixture of isomers) | –
O=C(NC1CCCCC1)N1CC(=O)N2[C@H](C1)[C@@H](c1ccc(-c3ccccc3)cc1)[C@@H]2CO | –
COc1cc(CN2C[C@@H]3N[C@H](C2)C3c2ccc(-c3ccccc3C)cc2)cc(OC)c1 (some centres not stated) | -99
OC[C@@H]1Nc2ccc(C#Cc3cccc(F)c3)cc2[C@@H]2NCC[C@H]12 | -98
O=C(O)C[C@@H]1C[C@@H]2c3cc(NC(=O)C4CCC4)ccc3O[C@@H]2[C@H](CO)O1 | –
CCCC(=O)Nc1ccc2c(c1)OC[C@H](C)N(Cc1cccc(F)c1)C[C@H](C)[C@@H](OC)CN(C)C2=O | –
COc1cccc(-c2ccc3c(c2)[C@H]2[C@H](CCN2C(=O)c2ccccc2F)[C@H](CO)N3C)c1 | –
C[C@@H]1CN([C@@H](C)CO)C(=O)c2cc(NC(=O)Nc3ccc(C(F)(F)F)cc3)ccc2O[C@@H](C)CCCCO[C@H]1CN(C)Cc1ccc(C(F)(F)F)cc1 | –
COc1ccc(-c2ccc(C3[C@@H]4CN(S(=O)(=O)c5cccc(C)c5)C[C@H]3N4)cc2)cc1 (some centres not stated) | –
C[C@@H]1CCCCO[C@@H](CN(C)Cc2ccc(C(F)(F)F)cc2)[C@H](C)CN([C@@H](C)CO)C(=O)c2cc(NC(=O)Nc3ccc(C(F)(F)F)cc3)ccc2O1 | –
Cc1ccccc1-c1ccc(C2[C@@H]3CN(S(=O)(=O)Cc4ccccc4)C[C@H]2N3)cc1 (some centres not stated) | –
SMILES | C diff growth
O=C(C[C@@H]1CC[C@@H]2[C@H](COC[C@@H](O)CN2C(=O)Nc2cc(Cl)cc(Cl)c2)O1)N1CCOCC1 | –
CN(C)C(=O)c1ccc(-c2ccc3c(c2)[C@@H]2[C@@H](CCN2C(=O)C2CCCCC2)[C@H](CO)N3C)cc1 | –
COc1cccc(S(=O)(=O)N2C[C@@H]3N[C@H](C2)C3c2ccc(-c3cccc(C)c3)cc2)c1 (some centres not stated) | -94!
COc1cccc(S(=O)(=O)N2[C@@H]3CNC[C@H]2C3c2ccc(-c3ccccc3F)cc2)c1 (some centres not stated) | –
C[C@@H]1CN([C@@H](C)CO)C(=O)c2cc(NC(=O)Nc3ccc(C(F)(F)F)cc3)ccc2O[C@@H](C)CCCCO[C@H]1CN(C)Cc1ccc2c(c1)OCO2 | -92
COc1cccc(-c2ccc(C3[C@@H]4CN(Cc5ccccn5)C[C@H]3N4)cc2)c1 (some centres not stated) | –
COc1ccc(C#Cc2ccc3c(c2)[C@H]2[C@H](CCN2C(=O)c2ccncc2)[C@H](CO)N3)cc1 | –
COc1ccccc1C#Cc1ccc2c(c1)[C@H]1NCC[C@H]1[C@@H](CO)N2 | –
COc1ccc2c3c(n(C)c2c1)[C@H](CO)N(C)CC31CCN(C(=O)Nc2c(C)noc2C)CC1 | –
